The text below walks through data of the supplement of paper PMC10037445.

Experiment [1] deals with RAW-Dual. Kind of experiment: NF-kB SEAP reporter activity, fold change vs agonist alone; higher = enhanced NF-kB activity. The following applies: library stock concentration (final ~1000-fold dilution): 10 mM. The gist of the method:
(§1)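 Cytotoxic wells were those whose IncuCyte confluency was below 70% of agonist controls in both mask sets. The cells were RAW-Dual macrophages at 50,000 cells/well in DMEM on 384-well plates, dosed with 50 nL of library stock by pin tool, stimulated with a PRR agonist 1 h later, and kept at 37 °C, 5% CO2 for 20 hours. IRF and NF-κB reporter activity, as fold change over agonist-alone wells, came from supernatant read by QuantiLuc luminescence and QuantiBlue absorbance, respectively.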

Experiment [2] relates to RAW-Dual. Kind of experiment: NF-kB SEAP reporter activity, fold change vs agonist alone; cytotoxicity flag (confluency mask): cytotoxic (confluency <70% of control); higher = enhanced NF-kB activity. The gist of the method: as §1
In experiment [3] the test system is RAW-Dual. Kind of experiment: NF-kB SEAP reporter activity, fold change vs agonist alone; cytotoxicity flag (confluency mask): not cytotoxic; higher = enhanced NF-kB activity. The gist of the method: as §1
Setting [4] is: cytotoxicity flag (confluency mask): not cytotoxic, agonist: Imiquimod (TLR7) […].
Where [5] appears, read: cytotoxicity flag (confluency mask): not cytotoxic, agonist: MPLA (TLR4) […].
[6] abbreviates: agonist: ODN 1826 (TLR9) 0.5 ug/mL.
The mark [7] stands for this setting: agonist: Pam2CSK4 (TLR2/6) 0.1 ug/mL.
Setting [8] is: agonist: Pam3CSK4 (TLR2/1) 0.1 ug/mL.

In all, about 2,900 compounds were measured (“NF-kB SEAP reporter activity, fold change vs agonist alone”: median about 0.99, highest 2% from about 2.6 on). What follows is part of a selection rich in the highest values, with near analogues and random picks from the rest.

In the case of `Cn1cc(C2=C(c3cccc(N)c3)C(=O)NC2=O)c2ccccc21`, the entries for the “NF-kB SEAP reporter activity” value in the experiment with RAW-Dual [1] (setting [4]) and in the experiment on RAW-Dual [1] (setting [5]) were 1.55 and 1.7, respectively.
With `CS(=O)(=O)O.Cn1cc(C2=C(c3cn(CCCSC(=N)N)c4ccccc34)C(=O)NC2=O)c2ccccc21` (library stock concentration (final ~1000-fold dilution): 10 mM), the “NF-kB SEAP reporter activity” value in the experiment on RAW-Dual [2] (agonist: LPS (TLR4) 0.1 ug/mL) was 0.173; with RAW-Dual [2] (setting [6]) it was 0.185; with RAW-Dual [2] (setting [7]), 0.0599; in the experiment on RAW-Dual [2] (setting [8]) it was 0.138.
Regarding `Cn1cc(C2=C(c3cccc(N)c3)C(=O)NC2=O)c2ccccc21` (library stock concentration (final ~1000-fold dilution): 10 mM), the “NF-kB SEAP reporter activity” value is 1.83 in the experiment with RAW-Dual [3] (agonist: LPS (TLR4) 0.1 ug/mL), 2.18 with RAW-Dual [3] (setting [6]), 1.59 in the experiment with RAW-Dual [3] (setting [7]) and 2.2 in the experiment with RAW-Dual [3] (setting [8]).
Consider `CS(=O)(=O)O.Cn1cc(C2=C(c3cn(CCCSC(=N)N)c4ccccc34)C(=O)NC2=O)c2ccccc21`, for which the “NF-kB SEAP reporter activity” value in the experiment with RAW-Dual [1] (cytotoxicity flag (confluency mask): cytotoxic (confluency <70% of control), agonist: Imiquimod (TLR7) […]) worked out at 0.13; with RAW-Dual [1] (cytotoxicity flag (confluency mask): cytotoxic (confluency <70% of control), agonist: MPLA (TLR4) […]), 0.222.
Consider `Cn1cc(C2=C(c3ccc(Cl)cc3Cl)C(=O)NC2=O)c2ccccc21`, for which the “NF-kB SEAP reporter activity” value in the experiment with RAW-Dual [1] (setting [4]) was determined as 1.58; in the experiment on RAW-Dual [1] (setting [5]) it was 1.99.
In the case of `Cn1cc(C2=C(c3ccc(Cl)cc3Cl)C(=O)NC2=O)c2ccccc21` (library stock concentration (final ~1000-fold dilution): 10 mM), the “NF-kB SEAP reporter activity” value is 3.23 in the experiment on RAW-Dual [3] (agonist: LPS (TLR4) 0.1 ug/mL), 2.04 in the experiment with RAW-Dual [3] (setting [6]), 1.49 in the experiment on RAW-Dual [3] (setting [7]) and 2.34 with RAW-Dual [3] (setting [8]).
As for `COc1cc2c3cc1Oc1c(OC)c(OC)cc4c1C(Cc1ccc(O)c(c1)Oc1ccc(cc1)CC3N(C)CC2)N(C)CC4.Cl.Cl` (stereo unspecified) (library stock concentration (final ~1000-fold dilution): 10 mM), the “NF-kB SEAP reporter activity” value with RAW-Dual [3] (agonist: LPS (TLR4) 0.1 ug/mL) stood at 1.44; with RAW-Dual [3] (setting [6]), 0.2; in the experiment with RAW-Dual [3] (setting [7]), 1.08; in the experiment on RAW-Dual [3] (setting [8]), 1.19.
On to `COc1cc2c3cc1Oc1c(OC)c(OC)cc4c1C(Cc1ccc(O)c(c1)Oc1ccc(cc1)CC3N(C)CC2)N(C)CC4.Cl.Cl` (stereo unspecified), for which the results for the “NF-kB SEAP reporter activity” value in the experiment on RAW-Dual [1] (setting [4]) and with RAW-Dual [1] (setting [5]) were 0.379 and 1.37, respectively.
For the molecule `CC1(C)SC2C(NC(=O)C(N)c3ccccc3)C(=O)N2C1C(=O)OCOC(=O)C1N2C(=O)CC2S(=O)(=O)C1(C)C` (stereo unspecified) (library stock concentration (final ~1000-fold dilution): 10 mM), the “NF-kB SEAP reporter activity” value turned out to be 1.06 with RAW-Dual [3] (agonist: LPS (TLR4) 0.1 ug/mL), 0.886 in the experiment with RAW-Dual [3] (setting [6]), 1.16 in the experiment with RAW-Dual [3] (setting [7]) and 0.993 in the experiment with RAW-Dual [3] (setting [8]).
As to `CC1(C)SC2C(NC(=O)C(N)c3ccccc3)C(=O)N2C1C(=O)OCOC(=O)C1N2C(=O)CC2S(=O)(=O)C1(C)C` (stereo unspecified), the “NF-kB SEAP reporter activity” value with RAW-Dual [1] (setting [5]) was determined as 1.07.
As to `CC(Oc1ccc2c(c1)OCCn1cc(-c3ncnn3C(C)C)nc1-2)C(N)=O` (stereo unspecified) (library stock concentration (final ~1000-fold dilution): 10 mM), the “NF-kB SEAP reporter activity” value is 2.07 with RAW-Dual [3] (agonist: LPS (TLR4) 0.1 ug/mL), 1.1 in the experiment on RAW-Dual [3] (setting [6]), 0.894 with RAW-Dual [3] (setting [7]) and 1.41 with RAW-Dual [3] (setting [8]).
With `CC(Oc1ccc2c(c1)OCCn1cc(-c3ncnn3C(C)C)nc1-2)C(N)=O` (stereo unspecified), the “NF-kB SEAP reporter activity” value in the experiment with RAW-Dual [1] (setting [4]) amounted to 0.585; in the experiment on RAW-Dual [1] (setting [5]), 1.4.
In the same order, the values of `Cc1nc(-c2cn3c(n2)-c2ccc(-c4cnn(C(C)(C)C(N)=O)c4)cc2OCC3)n(C(C)C)n1` are 0.619 and 1.84.
`Cc1nc(-c2cn3c(n2)-c2ccc(-c4cnn(C(C)(C)C(N)=O)c4)cc2OCC3)n(C(C)C)n1` (library stock concentration (final ~1000-fold dilution): 10 mM): the “NF-kB SEAP reporter activity” value is 2.74 in the experiment on RAW-Dual [3] (agonist: LPS (TLR4) 0.1 ug/mL), 1.31 in the experiment with RAW-Dual [3] (setting [6]), 0.996 in the experiment with RAW-Dual [3] (setting [7]) and 1.15 with RAW-Dual [3] (setting [8]).
